Rows were chosen to be rich in hits. Some 3% of all compounds tested hit in one or more screens of this group.
ABHD5-PLIN5 inh: ABHD5-PLIN5 interaction inhibitors, primary screen, cell lysate, split luciferase complementation, luminescence. Perilipin-5 (Homo sapiens) + 1-acylglycerol-3-phosphate O-acyltransferase ABHD5 (Homo …. Split G. princeps luciferase complementation, 4 h. inhibition, % at 4 µM. 360,000 compounds, 0.78% hits. AID 602281, 2012;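 active means inhibition above the mean inhibition across every tested compound plus 3 SD, cut at about 22% in these data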;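 further: 0% = DMSO only wells and the 100% control is not disclosed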
Target sequence (Q00G26 whole entry, looked up): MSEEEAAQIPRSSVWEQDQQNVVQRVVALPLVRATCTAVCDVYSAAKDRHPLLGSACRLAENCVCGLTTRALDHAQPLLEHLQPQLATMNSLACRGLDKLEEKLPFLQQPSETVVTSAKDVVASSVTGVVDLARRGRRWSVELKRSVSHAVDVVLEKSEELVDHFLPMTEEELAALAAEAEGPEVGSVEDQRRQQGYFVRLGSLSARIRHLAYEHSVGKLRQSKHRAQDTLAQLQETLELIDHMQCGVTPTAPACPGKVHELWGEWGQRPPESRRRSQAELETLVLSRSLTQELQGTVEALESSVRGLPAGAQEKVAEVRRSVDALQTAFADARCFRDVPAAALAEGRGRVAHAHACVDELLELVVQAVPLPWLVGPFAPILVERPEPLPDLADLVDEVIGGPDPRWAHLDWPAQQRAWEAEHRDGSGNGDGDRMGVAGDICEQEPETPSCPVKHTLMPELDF
Target sequence (Q8WTS1 whole entry, looked up): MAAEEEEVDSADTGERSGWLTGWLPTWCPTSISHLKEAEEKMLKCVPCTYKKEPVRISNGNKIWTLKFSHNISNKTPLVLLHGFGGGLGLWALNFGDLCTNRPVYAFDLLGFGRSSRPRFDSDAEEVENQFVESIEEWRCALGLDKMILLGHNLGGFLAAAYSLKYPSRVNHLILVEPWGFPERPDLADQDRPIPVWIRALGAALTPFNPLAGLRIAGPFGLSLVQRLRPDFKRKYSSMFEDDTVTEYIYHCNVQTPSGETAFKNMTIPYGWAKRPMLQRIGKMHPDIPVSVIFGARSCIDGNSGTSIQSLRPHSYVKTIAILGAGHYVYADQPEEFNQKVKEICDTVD
Shn3 3UTR inh: reduction of Shn3 3'UTR firefly luciferase signal, primary screen, Schnurri-3 inhibitor project, cell-based, Clone20 osteoblasts, set 2 | Clone20 osteoblast Shn3 3'UTR firefly luciferase, 24 h | inhibition, % at 12.5 µM | 360,000 compounds, 0.52% hits | AID 588674, 2011;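 active means mean inhibition of at least 75% with every replicate also reaching 75%; inconclusive means mean inhibition at least 75% but some replicate below; inactive means mean inhibition below 75%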;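 further: 0% = median of neutral control wells and 100% = pilot-screen positive control compound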
MITF TRPM1 inh: inhibitors of MITF-dependent TRPM1 promoter reporter, primary screen, cell-based, SK-MEL-5, single point, luciferase; SK-MEL-5 TRPM1 promoter luciferase, 24 h; inhibition, % at 12.5 µM; 330,000 compounds, 0.83% hits; AID 488899, 2010;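 active means mean inhibition across replicates of 60% or more, whatever share of single replicates reaches that level; inconclusive means some that reach 60%, reason not given; inactive means mean inhibition across replicates below 60%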
Peg3 prom inh: Peg3 promoter-driven luciferase inhibitors, primary screen, cell-based, HeLa, luciferase luminescence. HeLa PEG-Prom luciferase reporter, overnight. inhibition, % at 20 µM. 360,000 compounds, 1.7% hits;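 active means inhibition of at least 50% at 20 µM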
PAX8 reporter: inhibitors of PAX8-driven TPO luciferase reporter, primary screen, RMG-I cells, single concentration; SteadyGlo, 24 h; inhibition, % at 12.6 µM; 360,000 compounds, 1.2% hits; AID 652154, 2013;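 active means mean replicate inhibition at least 60% with every replicate also reaching 60%; inconclusive means only one of the two criteria is met; inactive means mean below 60% and not all replicates reaching 60%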;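 further: luciferase light reporting Pax8 driven TPO promoter activity; plate controls were median of neutral control wells for no effect and mitoxantrone controls for full effect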
EWS-Fli block: EWS/Fli-driven NR0B1 reporter inhibitors, primary screen, A673 cells, NR0B1 luciferase, luminescence, MLPCN library. 350,000 compounds, 0.67% hits. AID 651661, 2012. inhibition, % at 12.6 µM. viability-normalised;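 active means mean inhibition of at least 50% after viability correction, with every replicate also passing that limit; inconclusive means mean reaches 50% but only one of two replicates passes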;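 further: firefly luciferase signal divided by Alamar Blue viability fluorescence both relative to DMSO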
ABHD5 PLIN5 conf: ABHD5-PLIN5 interaction inhibitors, confirmation, biochemical, luminescence. shares compounds with ABHD5-PLIN5 inh. inhibition, % at 4 µM. 2,200 compounds, 67% hits. AID 651612, 2012; in the data active means inhibition above about 23%;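 further: 0% = DMSO vehicle wells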
HNF4 counter: HNF4 dimerization inhibitors, counter-screen for ABHD5-PLIN5 interaction inhibitor project, biochemical, split-luciferase complementation, luminescence | shares compounds with ABHD5-PLIN5 inh | inhibition, % at 4 µM | 2,200 compounds, 77% hits;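 active means mean inhibition across replicate wells exceeding the computed hit threshold, cut at about 13% in these data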;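 further: light from luciferase halves that rejoin when HNF4 fusion proteins dimerize; 0% = DMSO only wells and the 100% control is not given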
Active calls of the source: *; ? = inconclusive; . = not tested or not shown.

SMILES	ABHD5-PLIN5 inh	Shn3 3UTR inh	MITF TRPM1 inh	Peg3 prom inh	PAX8 reporter	EWS-Fli block	ABHD5 PLIN5 conf	HNF4 counter
COc1ccc2c3c([nH]c2c1)[C@H](CO)N(C(=O)C1CCCC1)CC31CCN(C)CC1	.	.	.	.	1	5	.	.
COC(=O)COc1ccc(C2Nc3c(Cl)ccc(C(=O)O)c3C3C=CCC32)cc1 (stereo not given)	23*	-5	4	9	-12	5	15	28*
C#CCOCCOCCOCCNc1nc(N2CCN(C(=O)CCCCCCCCCCNC(=O)Cn3cc(C[C@@H](C)O)nn3)CC2)nc(N2CCN(C(=O)CCCCCCCCCCNC(=O)Cn3cc(C[C@@H](C)O)nn3)CC2)n1	15	14	34	16	20	41	.	.
CCCOc1ccc(/C=N/NC(=O)CN2CCCCC2)cc1OCC	9	5	9	4	5	19	.	.
COc1ccccc1C#Cc1ccc2c(c1)O[C@@H](CN(C)Cc1cccnc1)[C@@H](C)CN([C@@H](C)CO)S2(=O)=O	.	.	.	.	24	17	.	.
Cc1ccc(S(=O)(=O)Nc2ccc3c(c2)C(=O)N([C@H](C)CO)C[C@@H](C)[C@@H](CN(C)S(=O)(=O)c2c(C)noc2C)O3)cc1	.	.	.	.	38	-11	.	.
O=C(NC1CCN(S(=O)(=O)c2cccc([N+](=O)[O-])c2)CC1)C1CCCCC1	2	8	-2	-3	-6	0	.	.
COc1ccc(S(=O)(=O)Nc2ccc3c(c2)C(=O)N([C@H](C)CO)C[C@@H](C)[C@H](CN(C)Cc2ccc(C(F)(F)F)cc2)OCCCC[C@@H](C)O3)cc1	.	.	.	.	22	24	.	.
CCCCNC(=O)Nc1ccc2c(c1)N(C)C(=O)c1ccccc1S2	50*	2	-6	20	21	9	68*	4
C[C@H]1CN([C@@H](C)CO)C(=O)c2cc(NC(=O)Cn3cnnn3)ccc2O[C@@H]1CN(C)C(=O)Nc1ccc(F)cc1	.	.	.	.	0	2	.	.
Cc1ccc(S(=O)(=O)C=CS(=O)(=O)c2ccc(C)cc2)cc1	37*	85	.	95*	47	38	68*	108*
O=C(Oc1ccc2ccccc2c1)c1ccco1	2	-6	0	-11	8	.	.	.
CC(C)(C)OC(=O)N1CCC(CC2CC(c3cccc(Br)c3)=NO2)(C(=O)NCC2CCCCC2)CC1 (stereo not given)	.	15	-12	.	1	-4	.	.
O=C1C(=C(c2ccccc2)N2CCOCC2)Cc2ccccc21	82*	98*	.	108*	113*	60*	97*	95*
Cc1ccc(-c2cc(C(=O)O)c3cc(Br)ccc3n2)o1	27*	-9	-11	14	10	-4	79*	88*
O=C1C=CC(=O)N1Cc1ccccc1	32*	-7	17	104*	-13	-12	4	2
O=C1CN(Cc2ccc(F)cc2)C[C@@H]2[C@H](c3ccc(Br)cc3)[C@H](CO)N12	.	.	.	.	.	13	.	.
O=C(Nc1ccc(Cl)cc1)/C(=C/c1cccc(O)c1)c1nc2ccccc2s1	30*	93*	92*	101*	98*	30	86*	61*
Cc1nc2ccccc2c(N)c1C(=O)/C=C/c1ccccc1	34*	-2	3	72*	-2	-1	41*	37*
Cc1[nH]c(C)c(C(=O)/C=C/c2ccc([N+](=O)[O-])cc2)c1C	25*	13	0	-50	2	63*	39*	44*
C[C@H]1CCCCO[C@@H](CN(C)CC2CCCCC2)[C@@H](C)CN([C@@H](C)CO)C(=O)c2cc(NS(=O)(=O)c3ccccc3)ccc2O1	.	.	.	.	25	13	.	.
CCC(c1nc2ccccc2[nH]1)n1c(C)nc2ccccc21 (stereo not given)	.	.	.	.	-7	-2	.	.
Cc1ccc(S(=O)(=O)NC2CCN(Cc3ccc(OCCO)cc3)CC2)cc1	.	.	.	.	-18	3	.	.
CCCC(=O)Nc1ccc2c(c1)OC[C@@H](C)N(CC1CCCC1)C[C@H](C)[C@@H](OC)CN(C)C2=O	.	.	.	.	4	6	.	.
CCN(CC)c1ccc(N=Nc2nn(C)c(C)c2[N+](=O)[O-])cc1	25*	-10	-33	-162	-77	-93	29*	33*
SMILES	ABHD5-PLIN5 inh	Shn3 3UTR inh	MITF TRPM1 inh	Peg3 prom inh	PAX8 reporter	EWS-Fli block	ABHD5 PLIN5 conf	HNF4 counter
O=C1CSC(c2ccccc2)N1c1cccc(Cl)c1 (stereo not given)	.	.	.	.	-5	-5	.	.
Cc1ccc(C(C)C)c(OCc2ccc(C(=O)N/N=C/c3ccc(O)c(O)c3)cc2)c1	-3	51	28	-33	-2	.	.	.
O=C(C=Cc1ccco1)c1ccc([N+](=O)[O-])cc1	35*	-5	-13	-18	5	-2	47*	42*
Oc1ccccc1C1CC(c2cccs2)=NC(c2cccc(Br)c2)N1 (stereo not given)	45*	-55	-21	-71	-56	-28	23*	49*
CC1CCCN(S(=O)(=O)c2ccc(NC(=O)C3CCN(C(=O)c4ccco4)CC3)cc2)C1 (stereo not given)	24*	-37	5	11	37	14	4	0
Cc1ccc(Nc2nc(-c3c(C)nc4ncccn34)cs2)cc1	-25	28	14	-41	.	.	.	.
COc1cccc(-c2nnc(SCC(=O)NCc3ccc4c(c3)OCO4)n2Cc2ccco2)c1	28*	-21	-8	10	.	.	6	10
O=C(NCCc1nnc2ccc(NCc3ccccc3Cl)nn12)c1ccccc1	52*	4	6	17	-15	6	6	4
CCS(=O)(=O)N[C@H]1CC[C@H](CC(=O)N2CCCCC2)O[C@H]1CO	.	.	.	.	-10	-4	.	.
C=CCC1(C)C(=O)N(c2ccccc2)c2ccccc21 (stereo not given)	32*	15	-1	20	.	.	5	4
O=C(Cn1cc(COc2c(F)c(F)cc(F)c2F)nn1)c1ccc(O)cc1	31*	-14	-13	-6	-6	3	45*	35*
O=c1c(C(c2ccc(O)cc2)c2c(O)nc3n(c2=O)CCS3)c(O)nc2n1CCS2	53*	16	-4	25	.	.	90*	79*
Cc1onc(C(=O)N2CCN(Cc3ccccc3)CC2)c1[N+](=O)[O-]	0	-26	7	5	1	-1	.	.
O=C(CSc1ncn[nH]1)c1cccc([N+](=O)[O-])c1	35*	9	1	10	5	2	-4	26*

Source: PubChem BioAssay (several laboratories)
